Compounds without any hit were thinned out: in the full panel of roughly 83,000, 20% have a hit.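 A percent growth of 40 corresponds to 60% growth inhibition; 0 means no net growth; -100 means all cells died. Active threshold: below 10.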 Unmarked numbers belong to inactive results. Calls of active or inactive are those of the source.

From PubChem BioAssay (NCI) come the findings set out here.

Common to all, as to test: NCI-60 one-dose screen, 48 h (100 = growth as untreated, 0 = no growth, -100 = all killed)
Common to all, as to conditions: 10 µM unless noted

Assay [1] has as its system SK-MEL-2 melanoma.
Assay [2] relates to EKVX NSCLC.
Assay [3] relates to SN12C renal.
The test system of assay [4] is UO-31 renal.
For assay [5], the system named is TK-10 renal.
For assay [6], the system named is CAKI-1 renal.
Assay [7] deals with A498 renal.
For assay [8], the system named is CCRF-CEM leukemia.
Assay [9] has as its system MOLT-4 leukemia.
For assay [10], the system named is SR leukemia.
The test system of assay [11] is RPMI-8226 leukemia.
The subject of assay [12] is OVCAR-8 ovarian.
Assay [13] deals with OVCAR-5 ovarian.
Assay [14] concerns OVCAR-4 ovarian.
In assay [15] the test system is SK-OV-3 ovarian.
Assay [16] deals with IGROV1 ovarian.
The subject of assay [17] is OVCAR-3 ovarian.
Assay [18] concerns HS 578T breast.
The test system of assay [19] is NCI/ADR-RES ovarian.
The test system of assay [20] is ACHN renal.

For the compound `CN=C1C=CC(=C(c2ccc(N(C)C)cc2)c2ccc(N(C)C)cc2)C=C1`, the growth in [1] is -52.4% (active); in assay [2] it was 3.72% (active); in assay [3], -32.1% (active); in assay [4], -14.2% (active); in assay [5], -53% (active); in [6] it was 9.65% (active). Besides, the growth is -27.4% (active) in assay [7]; 3.67% (active) in [8]; 3.36% (active) in assay [9]; -10.9% (active) in assay [10]; 0.425% (active) in assay [11]; -38.5% (active) in assay [12]. The growth was 17.4% in assay [13]; 7.52% (active) in assay [14]; -15.6% (active) in assay [15]; -12.7% (active) in [16]; -42.2% (active) in assay [17]; 32.6% in assay [18]. Moreover, the growth in [19] is 10.9%.

In the case of `N#Cc1cnn2c(-c3ccc(Cl)cc3)nc(NCCc3ccccc3)nc12`, the growth in assay [1] is 89.1%; in [2] it was 87.3%; in assay [3], 99.6%; in assay [4] it was 72.9%; in assay [5], 102%; in assay [20], 94.2%. The growth was 101% in assay [7]; 96.4% in assay [8]; 74.2% in [9]; 83.5% in [10]; 88.8% in [12]; 101% in assay [13]. Also, the growth is 85.7% in assay [14]; 74.5% in assay [15]; 83.4% in assay [16]; 99.2% in assay [17]; 99.6% in assay [18]; 90.1% in [19].

Consider `C#C[C@]1(O)CC[C@H]2[C@@H]3CC=C4c5sc(N=C(N)N)nc5CC[C@]4(C)[C@H]3CC[C@@]21C`, for which the growth was -13.4% (active) in [1]; 12.7% in assay [2]; -56% (active) in [3]; -77.7% (active) in assay [4]; 13.4% in [5]; -19.9% (active) in assay [6]. For the same compound, the growth in [7] was -90.8% (active); in assay [8], 4.5% (active); in assay [9], -8.43% (active); in assay [11], -29% (active); in [12], 10.1%; in assay [13] it was 28%. Also, the growth in assay [14] was 29%; in assay [15] it was -57.2% (active); in assay [17] it was -44.2% (active); in assay [18], -39.2% (active); in assay [19] it was 29.8%.

Regarding `Nc1ccc(-c2cc3c(Nc4ccc(OCc5cccc(F)c5)c(Cl)c4)ncnc3s2)cc1`, the growth in assay [1] is 25.3%; in assay [2] it was 21.5%; in assay [3], 48.4%; in assay [4] it was 19.6%; in [5], 32.5%; in assay [20], 29.6%. The growth in assay [7] was 39.3%; in assay [8] it was 24%; in [9] it was 30%; in [10], 14.5%; in [13], 77.9%; in [14] it was 54.8%. Further, the growth in assay [15] was -2.32% (active); in [16], 38.2%; in assay [18] it was 77%; in assay [19], 50.4%.

`NC(N)=N/N=C/c1ccc(Br)cc1`: the growth was 77.8% in assay [1]; 62.4% in assay [2]; 62.1% in assay [3]; 47.4% in [4]; 13.9% in [5]; 27.1% in [6]. For the same compound, the growth was 44.8% in assay [7]; 38.9% in [9]; 21.5% in assay [11]; 78.9% in assay [12]; 73.5% in [13]; 51.8% in assay [14]. Besides, the growth in assay [15] is -19.4% (active); in [16], 19.3%; in assay [17] it was 62.3%; in assay [18], 67.5%; in [19], 28.2%.

As for `C=C1C(=O)O[C@H]2[C@H]1CC/C(COC(=O)/C=C\C(=O)NCc1ccc(Cn3c(=O)sn(CCCC)c3=O)cc1)=C\CC[C@@]1(C)O[C@@H]21`, the growth in assay [1] was -54.2% (active); in [2], -48% (active); in assay [3], -93% (active); in assay [4], -100% (active); in [5] it was -76.9% (active); in [6], -78.8% (active). The growth was 11.2% in assay [7]; -26.1% (active) in [8]; -17.4% (active) in assay [9]; -24.7% (active) in assay [10]; 2.61% (active) in assay [12]; -78.9% (active) in [13]. The growth in assay [14] is -81.8% (active); in assay [15], 55.7%; in assay [16], -100% (active); in assay [17], -80.5% (active); in assay [18], -20.4% (active); in assay [19] it was -9.25% (active).

Turning to `Cc1cc(-c2ccc(N(C)C)cc2)c2sc(=O)[nH]c2n1`, the growth in [1] was 56%; in [2], 77.5%; in assay [3], 76.7%; in assay [4], 55.3%; in assay [5], 97.7%; in [6], 46.9%. In addition, the growth in assay [8] is 60%; in [9], 63.2%; in assay [10], 40.1%; in [11], 70.6%; in assay [12] it was 76.9%; in assay [13], 85%. In addition, the growth in [14] is 83.2%; in assay [16], 61.5%; in [17], 68.9%; in assay [18], 48.1%; in assay [19] it was 45.5%.

Consider `CCOC(=O)c1cnn2c(-c3ccc(Cl)cc3)nc(NCc3ccccc3)nc12`, for which the growth in assay [1] was 91%; in [2] it was 68.7%; in assay [3], 31.2%; in [4] it was 59.9%; in [5], 71.3%; in assay [20], 13.7%. The growth is 31.5% in assay [7]; 66.9% in [8]; 64.9% in assay [9]; 100% in assay [13]; 5.61% (active) in [14]; 112% in assay [15]. Also, the growth in assay [16] is 64.8%; in assay [17], 29.9%; in assay [18] it was 79.5%; in [19], 26.3%.
